# According to PMC5540273 (PLoS ONE, 2017):
# System: BRSK2
# Settings: concentration: 1 μM, replicates: in singlicate; n = 1
# 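Further: KINOMEscan kinase panel screen.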
row,SMILES,%Inh [%]
1,COc1cc2ncn(-c3cc(OCc4ccncc4Br)c(C(N)=O)s3)c2cc1OC [GW854278],20
2,Cc1cc(Nc2nc(-c3cccc(C)n3)nc3ccccc23)ccn1 [GW872411],13
3,Cc1nnc(-c2ccc(C)c(-c3ccc(C(=O)O)cc3)c2)o1 [GW608005],8
4,COc1cc(Nc2ccnc3ccc(C(F)(F)F)cc23)cc(OC)c1OC [GW577382],10
5,FC(F)(F)c1ccc(-c2ncn(CCCN3CCOCC3)c2-c2ccncc2)cc1 [SB-217780],7
6,Cl.c1ccc(Cn2cnc3cc(Nc4ncnc5ccccc45)ccc32)cc1 [GW272142],0
7,Cc1ccc(-c2ccc3c(ccc4sc5c(c43)NC[C@@H](C)N=C5N(C)C)n2)cn1,0
8,Cl.NS(=O)(=O)c1cccc(Nc2cc(-c3ccc(F)cc3)n[nH]2)c1 [GW824645],0
9,CCc1ccc(-c2ccc3c(c2)-c2nn(C)cc2S(=O)(=O)N3C)cc1,11
10,O=C(Nc1ccc2c(c1)OCO2)NC1CCN(c2ccnc(NCc3ccc(F)cc3)n2)CC1 [GSK1379859],0
11,Cc1nc(N(C)[C@H]2CN(C(=O)CC#N)CC[C@H]2C)c2cc[nH]c2n1,0
12,CCCC(=O)Nc1n[nH]c2ncc(-c3cccc4ccccc34)cc12 [SB-642057],0
13,COC(=O)c1c(-c2ccccc2)c2cc(C)ccc2c(=O)n1Cc1ccccc1,0
14,Cc1ccc(Oc2ccc(Nc3ncnc4cc[nH]c34)cc2C)cn1,19
15,COc1cc2ncn(-c3cc(OCCCc4ccccc4)c(C(N)=O)s3)c2cc1OC [GSK205189],3
16,O=C1NC(=O)C(c2ccccc2)=C1Nc1cccc(O)c1 [SB-390534],0
17,CN1C(=O)C(Nc2ccccc2)=C(c2ccccc2)C1=O [SB-300079],0
18,COc1ccc(-n2cnc3c(N)ncnc32)cc1 [SKF-97236],14

row,SMILES,%Inh [%]
1,COc1ccc(Nc2nccc(N3CCC(NS(=O)(=O)c4ccc(NC(C)=O)cc4)C3)n2)cc1 (stereo not drawn) [GSK1379729],0
2,Nc1ncnc2c1ncn2-c1cccc2ccccc12 [SKF-97184],22
3,Nc1nc(-c2ccccc2F)c(-c2ccnc3ccccc23)s1 [GW560459],4
4,CCc1nc(-c2cccc(C)c2)c(-c2ccncc2)s1,0
5,CCS(=O)c1ccc(-c2coc3ccc(-c4nnc(C)o4)cc23)cc1 (stereo not drawn),11
6,O=c1cc(N2CCOCC2)nc2n(Cc3ccc(F)c(Cl)c3)ccn12 [GSK2297099],0
7,COC(=O)c1c(-c2ccccc2)c2cc(Br)ccc2c(=O)n1Cc1ccc(NC(=O)CCC(=O)O)cc1,0
8,COc1cc2ncn(-c3cc(OCc4ccncc4)c(C(N)=O)s3)c2cc1OC [GSK336313],0
9,CCn1c(-c2nonc2N)nc2ccccc21 [SB-693162/GW549034],4
10,CCC(=O)c1c(-c2ccccc2)c2cc(Cl)ccc2c(=O)n1Cc1cc(S(C)(=O)=O)n(CC(N)=O)n1,0
11,O=C(Nc1n[nH]c2nc(-c3ccccc3)c(Cl)cc12)C1CC1 [SB-734909],51
12,COc1cccc(-n2cnc3c(N)ncnc32)c1 [SKF-97416],6
13,CCS(=O)(=O)c1ccc(OC)c(Nc2ncc(-c3ccc(F)cc3)o2)c1.Cl [GW591947],0
14,COc1cc(OC)cc(-c2cc3cnc(N)nc3nc2NC(=O)NC(C)(C)C)c1,6
15,COc1cc2nccc(Nc3ccc(OCc4ccc(NC(C)=O)cc4)cc3)c2cc1OC.Cl [GW440135],0
16,O=C(Nc1n[nH]c2cc(-c3ccccc3F)ccc12)C1CC1 [SB-733371],0
17,CN1C(=O)C(Nc2cc(Cl)c(O)c(Cl)c2)=C(c2ccc(Cl)cc2)C1=O [SB-404321],0
18,C[C@@H]1CC[C@H](C(=O)NC2CCCCC2)CN1c1cc(-c2ccc3c(N)n[nH]c3c2)nc(N)n1 [GSK2291363],10
